# Experimental data from publication PMC4336329 (PLoS ONE, 2015).
# The campaign covered roughly 310,000 compounds. About 14,000 (4.5%) showed an effect of 50% or more. Effects have a minus sign here. The sample as a whole holds a higher share of strong results than the screen did.
# Biological target: human ether-à-go-go-related gene (hERG) potassium channel (human, UniProt Q12809)
# Assay: primary screen, population patch clamp on CHO cells stably expressing hERG; higher = less effect of the substance
# 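Also: peak tail current of the secondary pulse compared with the same well before compound.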
# Chain of human ether-à-go-go-related gene (hERG) potassium channel (Q12809 whole entry, looked up): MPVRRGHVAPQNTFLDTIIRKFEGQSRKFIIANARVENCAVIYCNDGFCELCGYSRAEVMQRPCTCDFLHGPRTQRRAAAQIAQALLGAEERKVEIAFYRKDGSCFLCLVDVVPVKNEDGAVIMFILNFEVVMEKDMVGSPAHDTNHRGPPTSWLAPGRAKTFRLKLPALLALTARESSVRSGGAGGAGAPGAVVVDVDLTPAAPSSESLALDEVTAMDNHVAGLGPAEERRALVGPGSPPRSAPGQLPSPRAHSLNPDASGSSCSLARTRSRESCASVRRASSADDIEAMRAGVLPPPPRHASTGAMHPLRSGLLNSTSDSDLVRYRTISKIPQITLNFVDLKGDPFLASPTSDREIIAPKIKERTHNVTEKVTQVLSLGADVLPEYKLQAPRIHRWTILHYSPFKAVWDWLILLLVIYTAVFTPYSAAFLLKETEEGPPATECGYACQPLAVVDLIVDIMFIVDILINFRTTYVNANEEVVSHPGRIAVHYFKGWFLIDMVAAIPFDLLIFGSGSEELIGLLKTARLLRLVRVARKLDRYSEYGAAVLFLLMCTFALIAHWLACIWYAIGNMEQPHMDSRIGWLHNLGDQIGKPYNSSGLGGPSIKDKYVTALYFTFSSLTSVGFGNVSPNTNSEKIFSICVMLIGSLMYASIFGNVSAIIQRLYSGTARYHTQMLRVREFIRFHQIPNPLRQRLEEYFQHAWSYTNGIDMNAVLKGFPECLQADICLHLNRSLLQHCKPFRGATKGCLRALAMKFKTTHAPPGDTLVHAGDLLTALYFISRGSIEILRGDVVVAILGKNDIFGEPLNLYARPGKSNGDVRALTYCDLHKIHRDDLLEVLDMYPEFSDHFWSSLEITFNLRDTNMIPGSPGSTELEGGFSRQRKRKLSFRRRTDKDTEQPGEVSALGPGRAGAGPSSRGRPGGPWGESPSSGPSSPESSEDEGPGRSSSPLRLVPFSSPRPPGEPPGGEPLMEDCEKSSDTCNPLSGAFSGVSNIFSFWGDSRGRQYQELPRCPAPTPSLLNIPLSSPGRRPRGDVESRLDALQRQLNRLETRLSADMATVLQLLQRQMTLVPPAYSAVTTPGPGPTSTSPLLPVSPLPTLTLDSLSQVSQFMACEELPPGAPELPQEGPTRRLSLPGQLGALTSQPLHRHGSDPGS
row,Compound,"hERG current change (%, negative = inhibition) at 10uM [%]"
1,Cc1ncsc1C(=O)N1N=C2/C(=C/c3ccccc3)CCCC2C1c1ccccc1 (stereo not shown),-0.298
2,O=C(NCC1(N2CCCCC2)CCCCC1)c1ccc(NS(=O)(=O)c2ccc(F)cc2)cc1,-42.9
3,COc1ccc(C2=NN(C(=O)CSc3nc(=O)n4cccc(C)c4n3)C(c3ccc(C)cc3)C2)cc1 (stereo not shown),4.53
4,CCN(CC)S(=O)(=O)c1ccc(S(=O)(=O)N2CCC(C(=O)NC3CCN(Cc4ccccc4)CC3)CC2)cc1,14.8
5,CCOC(=O)C1=C(C)N(CC(C)C)C(=O)/C1=C\c1ccc(OCC(=O)Nc2ccccc2)cc1,-9.9
6,CC1(C)Cc2c(cnn2-c2ccccc2)C(NC(=O)CCCn2cncn2)C1 (stereo not shown),-1.88
7,C/C(=N/NC(=O)c1ccc(Br)o1)c1ccncc1,7.82
8,COc1ccccc1N(CC(O)CN1CCOCC1)S(=O)(=O)c1ccccc1 (stereo not shown),12.7
9,Cc1cc(C(=O)N/N=C/c2cccc([N+](=O)[O-])c2)c(C)n1-c1ccccc1,8.8
10,Cc1cc(C)c(OCC(O)CN2CCN(c3ccccn3)CC2)c(C)c1.Cl (stereo not shown),-58.3
11,COc1ccc(COC(=O)C2CC(=O)N(Cc3ccc(C)cc3)C2)cc1 (stereo not shown),-58.3
12,CCN(CC(=O)Nc1ccc(NC(C)=O)cc1)C(=O)Cc1cccc2ccccc12,4.98
13,O=C(CCN1C(=O)/C(=C/c2ccc(F)cc2)SC1=S)NCCCn1ccnc1,-63.6
14,CC(=O)N[C@H]1C(O)O[C@H](CO)[C@@H](O)[C@@H]1O (stereo partly shown),9.71
15,COc1ccc(COC(=O)C2CC(=O)N(Cc3ccccc3)C2)cc1 (stereo not shown),-34.1
16,COc1ccc(C(=O)Nc2cc([N+](=O)[O-])ccc2N2CCCC2)cc1,-1.57
17,COc1ccc(-n2nc(C(=O)NCC(=O)N3CCN(c4ccccc4OC)CC3)c3ccccc3c2=O)cc1OC,-34.5
18,O=C(NCC(=O)N1CCN(C/C=C/c2ccccc2)CC1)c1ccc(OC(F)F)cc1,-79.5
19,CCc1cc(C(=O)c2ccc(OC)cc2)c(NC(=O)CN2CCCCC2)s1,5
20,COc1ccc(/C=N/N2CCN(c3ccccc3OC)CC2)cc1OC,-19.7
21,N#Cc1cc2ccccc2nc1SCC(=O)NC1CC1,4.58
22,CCOC(=O)c1c(-c2ccc(C)o2)csc1NC(=O)CSc1nnnn1-c1ccccc1,-3.66

row,Compound,"hERG current change (%, negative = inhibition) at 10uM [%]"
1,Cc1ccsc1C(=O)NCc1ccc(Cl)cc1,11.1
2,Cc1ccc(-c2noc(C3CCCN(C(=O)c4ccccc4)C3)n2)o1 (stereo not shown),-13.1
3,Cc1ccc(CN2CC3CC(C2)c2cccc(=O)n2C3)cc1 (stereo not shown),-5.29
4,COc1ccc(NC(=O)c2ccco2)cc1NC(=O)c1ccccc1F,25.6
5,Nc1cc(N2CCCCC2)c(Cl)cc1[N+](=O)[O-],-10.8
6,COc1ccc(-c2nc3cnccn3c2NCc2ccccc2)cc1SC1CCCCC1.O=C(O)C(F)(F)F,2.68
7,CCN(CC)c1ccc(S(=O)(=O)N(CC)CC)cc1NC(=O)c1cccnc1,-72.5
8,Clc1c2c(nc3ccccc13)CCC2,16.4
9,Cc1ccc(C(=O)N2CCCC(Nc3ccc(F)cc3)C2)cc1C (stereo not shown),0.463
10,CC1CC(C)(C)N2C(=O)C3(Nc4ccccc4S3)c3cccc1c32 (stereo not shown),22.1
11,OC(CNCC1COc2ccccc2O1)COc1ccccc1F (stereo not shown),1.11
12,Cc1cccnc1NC(=O)Nc1ccc(Cl)cc1,9.39
13,Cc1oc2nc(SCCCC(=O)NCCCO)nc(N)c2c1C,9.44
14,CCOC(=O)C1=C(C)Nc2nc(SCC)[nH]c(=O)c2C1c1ccncc1 (stereo not shown),-7.65
15,Clc1ccc(CSc2nnc(-c3ccncc3)o2)cc1,-11.5
16,CCO[C@H]1OC(C(=O)Nc2ccccc2)=C[C@@H](c2coc3ccccc3c2=O)[C@@H]1CCCO,-28.5
17,COc1cc(C(=O)N2CCCN(c3nc4cc(C)ccc4cc3C#N)CC2)cc(OC)c1OC,-53.5
18,Fc1ccc(NCc2nnc(SCc3nnc(-c4ccccc4)o3)n2Cc2ccccc2)cc1,-46
19,Cc1sc2ccccc2[n+]1CC(=O)c1ccccc1.[Br-],18.7
20,CC(C)N(C(=O)/C=C/c1cccc([N+](=O)[O-])c1)C(C)C,-13.8
21,Cc1ccc(CNC(=O)c2ccccc2N)cc1,5.16
22,COc1cccc(C2c3[nH]c4ccccc4c3C[C@H]3C(=O)N(CCCCCO)CC(=O)N23)c1 (stereo partly shown),-64.9

row,Compound,"hERG current change (%, negative = inhibition) at 10uM [%]"
1,Fc1ccc(NCc2ccccc2F)cc1Cl,-139
2,CCn1c(N2CCN(C(=O)C34CC5CC(CC(C5)C3)C4)CC2)nc2ccccc21,-37.9
3,NC(Cc1ccc(O)c([N+](=O)[O-])c1)C(=O)O (stereo not shown),15.2
4,COc1ccc(S(=O)(=O)N2Cc3ccccc3CC2C(=O)N2CCOCC2)cc1 (stereo not shown),-59.2
5,CC1=NNC(=O)C1CCC(=O)N/N=C(\C)c1ccccc1 (stereo not shown),28.3
6,CCCCCC(=O)Nc1cccc2ccccc12,-2.38
7,Nc1nc(SCc2ccc(Cl)c(Cl)c2)n[nH]1,10.4
8,O=C(Cc1ccc(S(=O)(=O)N2CCOCC2)s1)N1CCN(c2ccc(C(F)(F)F)cc2[N+](=O)[O-])CC1,-54.8
9,CCN1CCN(c2ccc(NC(=O)COc3ccc([N+](=O)[O-])cc3)cc2)CC1,-54.3
10,C/C=C(\C)CN1CCC(n2nccc2NC(=O)c2ccc(OC)cc2)CC1,2.92
11,CCn1cc(CN2CCc3c([nH]c4ccccc34)C2c2cccc(O)c2)c(C)n1 (stereo not shown),-18.8
12,CNc1nc(C)nc(-n2nc(C)cc2C)n1,15.8
13,O=[N+]([O-])c1ccc(C(O)CNC(=S)Nc2ccccc2)cc1 (stereo not shown),-11.6
14,CC(C)(C)C(=O)N1CCN(c2ccc(Cl)cc2[N+](=O)[O-])CC1,-39.3
15,O=C(COc1ccc(Br)cc1)N1CCN(c2ccc([N+](=O)[O-])c(N3CCCCC3)c2)CC1,-14.1
16,O=C(C1CC(=O)N(c2ccc3c(c2)OCCO3)C1)N1CCN(Cc2ccccc2)CC1 (stereo not shown),0.404
17,COc1ccc(C(=O)/C=C/c2ccc(OC)c(O)c2)c(F)c1,-13.5
18,CC1CCCC(C)N1C(=O)Cn1cc(C#N)c2ccccc21 (stereo not shown),9.8
19,CN(C)CCCN(C(=O)c1ccc(Br)s1)c1nc2cc3c(cc2s1)OCCO3.Cl,-33.9
20,Cc1ccc(NC(=O)NCCN2CCCCC2)cc1Cl,-51.7
21,CC(=O)Nc1c(-c2ccccc2)nc2ccc(Cl)cn12,5.29
22,O=C(COc1ccccc1)Nc1ccc2c(c1)C(=O)N(CC1CCCO1)C2=O (stereo not shown),6.03

row,Compound,"hERG current change (%, negative = inhibition) at 10uM [%]"
1,CC(C)c1ccc(OCC(=O)N(Cc2ccco2)C2CCS(=O)(=O)C2)cc1 (stereo not shown),-79.4
2,COCCc1nnc(NC(=O)Cc2ccccc2)s1,4.67
3,COc1cccc(/C=N/NC(=O)c2ccc(N3CCCC3=O)cc2)c1,-19.8
4,CN(C)CCCN(C(=O)c1cc(-c2cccs2)nc2ccccc12)c1nc2c(F)cccc2s1.Cl,-48.8
5,COc1ccc(C(=O)C2CCCN(Cc3cnc(C)s3)C2)c(OC)c1 (stereo not shown),-42.3
6,Cc1nc2ccccc2n1CCOc1ccccc1,6.17
7,Cc1ccc(N2CCOCC2)c2c1C(=O)c1ccccc1C2=O,-19.1
8,Cc1sc2nc(C(C)C)nc(SCC(=O)N3CCOCC3)c2c1C,-0.958
9,COCCNC(=O)c1ccc(-n2c(SCc3cccnc3)nc3ccccc3c2=O)cc1,-8.88
10,O=C1CCN(S(=O)(=O)c2cc(C(F)(F)F)ccc2Cl)CC1,-1.34
11,CCc1ccc2nc(Nc3nc(COC)cc(=O)[nH]3)nc(C)c2c1,-73.3
12,COc1ccc(OC)c(S(=O)(=O)N2CCN(CC(O)COc3ccc(C#N)cc3)CC2)c1 (stereo not shown),-66.2
13,CC(=O)Nc1ccc(S(=O)(=O)Nc2cc(-c3ccccc3)nn2C)cc1,18.5
14,COc1ccc(C(=O)NCCCn2ccnc2)cc1[N+](=O)[O-],-8.22
15,O=C1OCCC1Sc1nc2ccccc2c(=O)n1Cc1ccc(F)cc1 (stereo not shown),-75.5
16,COc1ccc(C(=O)Nc2ccc(NC(=O)c3cccs3)cc2)cc1Cl,27.5
17,O=C(C1CCCN(Cc2cc(Br)ccc2O)C1)N1CCCCC1.O=C(O)C(=O)O (stereo not shown),-31.6
18,CCOC(=O)CC(=O)NC1(Cc2ccc(O)cc2)CCCCC1,1.06
19,COc1ccc(Cl)cc1NC(=O)CNCC(c1ccccc1)N(C)C.O=C(O)C(=O)O (stereo not shown),-73.9
